# PubChem BioAssay (NCI)
# This is part of a sample that, as a whole, favours compounds with a hit. Of some 83,000 tested, about 20% had one in any assay.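 A percent growth of 40 corresponds to 60% growth inhibition; 0 means no net growth; -100 means all cells died. Active threshold: below 10.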 Values without a mark were called inactive. Calls of active or inactive are those of the source.
# Key:
# Assay in all cases: NCI-60 one-dose screen, 48 h (100 = growth as untreated, 0 = no growth, -100 = all killed)
# DU-145 prostate = details: 10 µM
# K-562 leukemia = details: 10 µM
# MDA-MB-231 breast = details: 10 µM
# RXF 393 renal = details: 10 µM
# SF-268 CNS = details: 10 µM
# SF-295 CNS = details: 10 µM
# SF-539 CNS = details: 10 µM
# UACC-257 melanoma = details: 10 µM
# M14 melanoma = details: 10 µM
# HCT-15 colon = details: 10 µM
# SNB-75 CNS = details: 10 µM
# SNB-19 CNS = details: 10 µM
# U251 CNS = details: 10 µM
# PC-3 prostate = details: 10 µM
# SK-MEL-5 melanoma = details: 10 µM
# UACC-62 melanoma = details: 10 µM unless noted
# LOX IMVI melanoma = details: 10 µM
# SK-MEL-28 melanoma = details: 10 µM
# HT29 colon = details: 10 µM
# MALME-3M melanoma = details: 10 µM
SMILES,growth (DU-145 prostate),growth (K-562 leukemia),growth (MDA-MB-231 breast),growth (RXF 393 renal),growth (SF-268 CNS),growth (SF-295 CNS),growth (SF-539 CNS),growth (UACC-257 melanoma),growth (M14 melanoma),growth (HCT-15 colon),growth (SNB-75 CNS),growth (SNB-19 CNS),growth (U251 CNS),growth (PC-3 prostate),growth (SK-MEL-5 melanoma),growth (UACC-62 melanoma),growth (LOX IMVI melanoma),growth (SK-MEL-28 melanoma),growth (HT29 colon),growth (MALME-3M melanoma) [%]
C/C(O)=C(\C=N\C(N)=S)C(=O)Nc1ccccc1,109%,107%,92.2%,107%,101%,110%,114%,97.7%,105%,110%,88.1%,100%,97.4%,93.5%,97.6%,96.8%,96.7%,116%,,
CN(c1ccccc1)c1ncnc2c1ncn2C,108%,103%,109%,122%,97.5%,109%,107%,87.9%,104%,102%,92.8%,102%,98.9%,95.8%,102%,96.8%,98.5%,112%,102%,
Cc1ccc(C)n1-c1ccsc1C(=O)NNC(=O)CCl,105%,96.3%,,101%,,103%,101%,91.3%,77.8%,88.8%,112%,,95.6%,93.4%,85.8%,82.7%,16.4%,111%,106%,86.7
O=c1[nH][nH]c(=O)c2cc([N+](=O)[O-])ccc12,126%,98.9%,106%,109%,111%,117%,108%,110%,99.9%,121%,83.4%,108%,101%,104%,101%,112%,94.8%,115%,103%,
CCCC(=O)Nc1ccc2c(c1)CN1C(=O)c3ccccc3C1=N2,101%,102%,103%,109%,101%,86.7%,89.6%,102%,113%,98.3%,104%,110%,98.6%,98.6%,98.5%,100%,105%,111%,,
Cc1cc(N2CCC(N3CCCC3)CC2)nc(/N=C(\N)Nc2ccc(Cl)c(Cl)c2)n1,16.3%,-44.4% (active),-58.1% (active),-69.7% (active),-4.09% (active),-96.2% (active),-84.7% (active),-78.5% (active),-85.9% (active),-12.7% (active),-60.3% (active),90.7%,-71.8% (active),,-94% (active),-82.9% (active),-90.8% (active),-75% (active),-44.6% (active),
O=C(CCl)Nc1ccc2c(c1)C(=O)c1ccc(NC(=O)CCl)cc1C2=O,-55.7% (active),-14.9% (active),-48.2% (active),-86% (active),-66.6% (active),-22.6% (active),-92.2% (active),-12.2% (active),-55.5% (active),-86.6% (active),-55.4% (active),-45.3% (active),-89.3% (active),-22.1% (active),-88% (active),-73.1% (active),-89.6% (active),-40.6% (active),-59.8% (active),
O=[N+]([O-])c1cccc2nsnc12,114%,111%,112%,118%,101%,,108%,87.8%,101%,103%,96.7%,98.4%,104%,,94.9%,105%,99.7%,114%,105%,
O=C(c1ccc(O)cc1)c1ccc(O)cc1,110%,102%,125%,113%,102%,102%,100%,96.2%,98.7%,99.6%,,111%,94.1%,103%,99.3%,110%,97.4%,110%,106%,
CC(=O)OC(C(=O)O)c1ccccc1 (centres undefined),106%,108%,105%,112%,101%,113%,111%,106%,110%,111%,116%,115%,109%,,105%,112%,105%,119%,104%,
CC(C)NC(=O)OCc1c(COC(=O)NC(C)C)c(-c2ccc(Cl)c(Cl)c2)n2c1SCC2,41.6%,34.1%,,6.56% (active),,27.3%,32%,32.3%,50.3%,47.6%,27.8%,,43.3%,61.3%,67.7%,-19.3% (active),19.1%,92.8%,,62.9
C[C@]12CC[C@@H]3c4ccc(OCC(=O)O)cc4CC[C@H]3[C@@H]1CCC2=O,109%,78.7%,101%,115%,91%,111%,97.5%,93.4%,97.2%,106%,83.5%,103%,104%,,99.9%,96.5%,86%,,104%,
Cc1ccc(/C=C2\SC(=S)N(c3ccc(F)cc3)C2=O)o1,95.5%,77.8%,,75%,,73%,73.9%,102%,87.5%,88.1%,24.7%,,,96.1%,,85.2%,68.8%,100%,70.6%,77
CCOC(=O)c1ccc(Nc2sc(C(=O)c3cccc([N+](=O)[O-])c3)c(N)c2C#N)cc1,29.2%,16.1%,45.9%,15.8%,44.4%,-44.3% (active),1.59% (active),17.4%,24%,32.3%,-6.96% (active),48.8%,11.5%,31.1%,10.9%,28.6%,39.5%,63.1%,8.29% (active),
Cc1ccc(N)cc1[N+](=O)[O-],115%,108%,122%,114%,114%,105%,113%,98.7%,99.8%,106%,,113%,98.8%,95.8%,111%,105%,101%,,123%,
CCCCCCCCCCCCCC(=O)Oc1ccc[nH]c1=O,103%,90%,,113%,,97.1%,99%,84.3%,101%,85.8%,110%,,96.3%,86.9%,97.1%,88.7%,44.1%,109%,91.9%,95.2
CC1C(=O)c2ccccc2CC1C(=O)O (centres undefined),135%,103%,109%,120%,130%,,101%,92.8%,113%,115%,82.2%,128%,97.1%,97.6%,100%,116%,92.4%,114%,,
